Measurements reported in PubChem BioAssay (NCI).
About 83,000 compounds went through this panel and 20% of them were active in at least one assay; those are over-represented in the sample as a whole.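 Method: cells in 96-well plates; compound added at one concentration; 48 h incubation; percent growth measured; values under 10 scored active.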 Values without a mark were called inactive. Active and inactive are the calls of the source.

tested on: CAKI-1 renal; assay: NCI-60 one-dose screen, 48 h (100 = growth as untreated, 0 = no growth, -100 = all killed); conditions: 10 µM unless noted
Procedure: Growth inhibition of the CAKI-1 human tumor cell line is measured as a screen for anti-cancer activity. Cells are grown in 96 well plates and exposed to the test compound for 48 hours. Compounds are tested at a single concentration, which is 10^-5 M for most compounds. The reported endpoint is percent growth (GI% or GIPRCNT), where numbers from 0 - 100% represent growth inhibition, and numbers from -100% - 0 represent cell death. For example, a value of 40 represents 60% growth inhibition. A value of 0 means no net growth occurred over the course of the experiment. A value of -40 indicates 40% of cells at the beginning of the experiment died by the end of the experiment. A value of -100 means all cells are dead at the end of the experiment.
NCI-60 Human Tumor Cell Lines Screen was performed using the standard one-dose NCI protocol, which is described in more detail at https://dtp.cancer.gov/discovery_development/nci-60/default.htm.
Compounds with GIPRCNT values below 10 were considered active. Activity score was based on GIPRCNT using the following formula: […]
Score is 0 for GIPRCNT values of 100 or above, 50 for GIPRCNT values of 0, and 100 for GIPRCNT values of -100.

With O=C1Nc2ccccc2/C1=C/C(=N/c1nnc(-c2ccccc2)s1)c1ccccc1 as the molecule, how does the growth read?
The growth was -10.2% (active).

For O=C1C(Cl)=C(Cl)C(=O)c2c1nc1n2CCCC1, which growth is on record?
The growth was 100%.

For O=C1c2cccnc2C(=O)c2c1c(C(=O)OCCN1CCOCC1)c1ccccn21, which growth is on record?
Its growth is 14.4%.

C/C=C/C(N)=O was tested. Which growth did it give?
The growth was 98%.

With N#Cc1c(N)nc(N)nc1Nc1ccc(Br)cc1 as the molecule, how does the growth read?
Its growth is 80.1%.

With CCOC(=O)c1cnc2ccc(OC)cc2c1Nc1cccc(S(=O)(=O)NC)c1 as the molecule, how does the growth read?
The growth was 89.4%.

With COc1ccc(/C=C2\N=C3Sc4cc(Cl)ccc4C(=O)N3C2=O)cc1 as the molecule, how does the growth read?
Its growth is 73.8%.

Which growth does the source give for CCCCCCCCCc1cc(CN2CCCCC2)c(O)c(CN2CCCCC2)c1 here?
The growth was 57.7%.

How did the growth turn out when CCN(CC)CCCC(C)Nc1ccnc2c(OC)cccc12 (stereo not given) was run?
The growth was 101%.

Which growth does the source give for CC(=O)/C(=C/c1cccc(Cl)c1)C(=O)c1ccccc1 here?
Its growth is 95.3%.

How did the growth turn out when C[C@@]1(N2C(=O)OC[C@@H]2c2ccccc2)C(=O)N([C@H](CC(=O)N2CCC(N3CCCCC3)CC2)C(=O)NCc2cccc(C(F)(F)F)c2)[C@@H]1/C=C/c1ccccc1 was run?
The growth was 82.8%.

C=C1CC[C@@H]2[C@](C)(COC(C)=O)[C@H](OC(C)=O)CC[C@@]2(C)[C@@H]1CC(NCc1ccc(F)cc1)C1=CCOC1=O (stereo not given in full) was tested. Which growth did it give?
Its growth is 46%.

O=C1/C(=C/c2ccc(Cl)cc2Cl)CN(S(=O)(=O)c2ccccc2)C/C1=C\c1ccc(Cl)cc1Cl was tested. Which growth did it give?
Its growth is -66.1% (active).

How did the growth turn out when CN1/C(=C\C=C\C2=[N+](C)c3ccccc3C2(C)C)C(C)(C)c2ccccc21 was run?
Its growth is 23%.

For CC[C@H](Nc1nc(N)nc(C)c1C#N)c1nc2cccc(NCc3ccc(C(=O)NO)cc3)c2c(=O)n1-c1ccccc1, which growth is on record?
The growth was 13.2%.

How did the growth turn out when Cn1c(=O)c2[nH]c(C(O)C(O)C(O)C(O)CO)nc2n(C)c1=O (stereo not given) was run?
The growth was 102%.

For O=S(=O)(Nc1ccc(F)c(Cl)c1)c1ccc(-c2cnc(C3CC3)o2)cc1, which growth is on record?
The growth was 32.5%.

With CC1(C)CC(=O)C(c2c(-c3ccccc3)[nH]c3[nH]c(=S)[nH]c(=O)c23)=C(O)C1 as the molecule, how does the growth read?
The growth was 125%.

Which growth does the source give for COc1cnc2c(c1)C(=O)c1c-2n(CCCN2CCNCC2)c(=O)c2cc([N+](=O)[O-])ccc12 here?
Its growth is -94.5% (active).

Which growth does the source give for COc1ccc(S(=O)(=O)NCCCNc2nccc(-c3c(-c4cccc(N)c4)nc4sccn34)n2)cc1 here?
The growth was 77.5%.

O=C(C[C@@H](C(=O)NCc1cccc(C(F)(F)F)c1)N1C(=O)[C@@H](N2C(=O)OC[C@@H]2c2ccccc2)[C@H]1/C=C/c1ccccc1)NC1CCN(Cc2ccccc2)CC1 was tested. Which growth did it give?
Its growth is 85.2%.

With O=C1c2cc3c(cc2-c2c1c1cc(F)c(F)cc1c(=O)n2C[C@H](O)CO)OCO3 as the molecule, how does the growth read?
Its growth is -4.95% (active).

Which growth does the source give for COc1ccc(CNc2nccnn2)cc1 here?
Its growth is 97.8%.

How did the growth turn out when O=S(=O)(Nc1ccc(Cl)cc1Cl)c1ccc(-c2cnc(C3CC3)o2)cc1 was run?
The growth was 38.8%.

For CN[C@@]12CC3(C=CC(=O)C=C3)O[C@]1(Cc1ccc(OC)cc1)N(C)C(=O)N2, which growth is on record?
The growth was 72.9%.

With Cc1cc2c(cc1C)NC1=C(N2)OC(c2c3ccccc3cc3ccccc23)C1=O (stereo not given) as the molecule, how does the growth read?
The growth was 42.5%.

Which growth does the source give for CCN(CC)Cc1cc(Nc2c3ccc(Cl)cc3nc3c(C)cccc23)ccc1O here?
The growth was -41.1% (active).

Which growth does the source give for CNc1nc(C)c(-c2nc(Nc3cccc(S(N)(=O)=O)c3)ncc2F)s1 here?
The growth was 14.8%.

For CCCCCCCCCCCCN1CCCC(C)C1 (stereo not given), which growth is on record?
The growth was 68.7%.

COc1cccc2c1C(=O)c1c(O)c3c(c(O)c1C2=O)C[C@@](O)(/C(C)=N/NC(=O)c1ccc(Cl)cc1)C[C@@H]3OC1CC(N)C(O)C(C)O1 (stereo not given in full) was tested. Which growth did it give?
Its growth is -53.2% (active).

Which growth does the source give for O=C1/C(=C\c2cn(C(=O)c3ccc(Cl)cc3)c3ccccc23)c2ccccc2N1c1c(Cl)cccc1Cl here?
The growth was 86.4%.

With Nc1c(C(=O)Nc2cccc3c2OCCO3)sc2nc3c(cc12)C(=O)CCC3 as the molecule, how does the growth read?
The growth was 47.6%.

CN1CCN(Cc2ccc(NC(=O)c3cncc(C#Cc4cnc(N)c5cccnc45)c3)cc2C(F)(F)F)CC1 was tested. Which growth did it give?
The growth was 1.93% (active).

With CC(=O)N1CC(Nc2ccc(OC(F)(F)F)cc2)=CC1=O as the molecule, how does the growth read?
The growth was 30%.

For O=C(CN1CCN(c2cc3c(cc2F)c(=O)c(C(=O)O)cn3C2CC2)CC1)Nc1cc(=O)[nH]c(=O)[nH]1, which growth is on record?
Its growth is 95.4%.

For Nc1cc(-c2nc3sccn3c2-c2ccnc(NCCCNS(=O)(=O)c3ccc(F)cc3)n2)ccc1F, which growth is on record?
The growth was 29.7%.

For CSc1[nH]c2ncnc(N)c2c1C#N, which growth is on record?
The growth was 37.7%.

OC(c1cc(-c2ccccc2)nc2ccc(Cl)cc12)C1CCCCN1 (stereo not given) was tested. Which growth did it give?
The growth was 34.3%.

How did the growth turn out when C=C1CC2(OC1=O)C(=O)N(CCCCCCCCCCCCN1C(=O)C3(CC(=C)C(=O)O3)c3ccccc31)c1ccccc12 (stereo not given) was run?
Its growth is 80.2%.

For COc1ccc(CN(c2ccc(C)cc2)C2OC(=O)c3ccccc32)cc1OC (stereo not given), which growth is on record?
Its growth is 99.1%.
